Bioassay records (PubChem)
A selection: hits, their analogues and other compounds. The true share with any hit is near 10%.
FLuc inh: Photinus pyralis luciferase inhibition | P08659 | hit rate 2.5% among 76,000 | purified P. pyralis luciferase, luminescence, biochemical | Potency, µM (titrated, usually from 115 µM), usual class: inhibitors; note: nearly all actives have a fitted effect of over 65% in size
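Inhibitors were tested against purified firefly luciferase in a biochemical, low-substrate format (both substrates at 10uM) and luminescence measured with a CCD imager.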
hNpr1 antagonist: blocks ANP-stimulated signaling of human Npr1 receptor; P16066; HEK293 hNpr1 GloSensor cGMP, ANP-stimulated luminescence; Potency, µM (doses to about 46.3 µM), without a hit: at the top dose activity change, negative = inhibition, most hits filed as inhibitors; hit rate 1.6% among 76,000; AID 1347048; calls by dose curve; note: nearly all actives have a fitted effect of over 60% in size
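Compound pre-incubated 30 min at room temperature on GloSensor-loaded HEK293 cells stably carrying hNpr1 and the pGS-40F cGMP biosensor. Stimulation uses hNppA at 0.1 nM final; luminescence is taken at baseline and 20 min post-agonist.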
GPT2 inhibitor: blocks human glutamate pyruvate transaminase 2; AID 1671188; Recombinant GPT2, coupled pyruvate oxidase/HRP Amplex Red fluorescence; Potency, µM (top dose mostly 57.7 µM), without a hit: at the highest dose activity change, negative = inhibition, usual class: inhibitors; hit rate 0.25% among 100,000; note: nearly all actives have a fitted effect of over 60% in size
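Inhibition is scored from Amplex Red fluorescence generated when pyruvate oxidase and HRP act on pyruvate released by GPT2. Reactions contain 10ng/uL enzyme, 250uM a-KG and 2mM L-alanine and run 30 min at room temperature.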
HEK cytotox: cytotoxic compounds in HEK 293 cells; Potency, µM (series often up to 115 µM), for the others: at the top dose activity change, negative = cytotoxicity, hits mostly inhibitors; hit rate 6.6% among 94,000; HEK 293 viability, ATP luminescence (CellTiter-Glo), 48-72 h; note: nearly all actives have a fitted effect of over 60% in size
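HEK 293 cells at 250 cells/well were exposed to compounds by pintool transfer for 48 or 72 hr at 37 degree Celsius, 5% CO2. Viability was read as ATP-coupled luminescence with CellTiter-Glo after 10 min at room temperature.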
NIH3T3 tox: cytotoxic compounds in NIH 3T3 cells; hit rate 4.3% among 94,000; AID 1345082; Potency, µM (doses to about 96.7 µM), inactives show at the top dose activity change, negative = cytotoxicity, most hits filed as inhibitors; NIH 3T3 viability, CellTiter-Glo ATP luminescence, 48-72 h; note: nearly all actives have a fitted effect of over 55% in size
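First NIH 3T3 cells are plated at 400 cells/well; next compound is pinned in; then plates incubate 48 or 72 hr at 37 °C; finally CellTiter-Glo is added and luminescence read after 10 min.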
* marks the source's active call; other numbers are inactive results; i = inactive; ? = inconclusive; . = no result shown; [ ] = remark or other dose. Unless noted, calls come from the whole dose curve; as a rule, active = well fitted curve in the direction sought with a large enough effect; inconclusive = small, poorly fitted or top-dose-only effect, or another doubt; inactive = no such curve, though single readings can be large; an effect the other way counts as inactive or inconclusive. % is set by controls: 0 for no effect and ±100 for the full control effect; potency is the fitted concentration of half-maximal effect.

SMILES	FLuc inh	hNpr1 antagonist	GPT2 inhibitor	HEK cytotox	NIH3T3 tox
NC(=O)Cc1c[nH]c2ncc(-c3ccc(F)cc3)cc12	?	1.4%[70.6 µM]	i	-6.8%[230 µM]	?
COc1ncccc1-c1nc(-c2c(C)noc2C)cc2c1cc(-c1ccccc1)n2C	i	-24.2%[70.6 µM]	-6.1%[88.5 µM]	28.2µM*	25.1µM*
NS(=O)(=O)OC[C@@H]1C[C@@H](n2ccc3c(N[C@H]4CCc5ccccc54)ncnc32)C[C@@H]1O	.	.	-18.4%	.	.
COc1ccc(-c2cc(C[C@@H]3CC[C@H](O)[C@@H](CNCc4cccc(Cl)c4)O3)no2)cc1	50.1µM*	?	?	28.2µM*	?
CN(C)C(=O)N1CCN(c2nccc(Nc3ccccc3Cl)n2)CC1	.	.	-9.6%	?	?
Cc1cccc(NC(=O)Cn2c(-c3cccc(Cl)c3)nc(C)c(CCO)c2=O)c1	i	-14.3%	4.3%	39.8µM*	?
C[C@H]1[C@@H]2[C@H]3OC(=O)[C@@H](C)[C@@H]3CC[C@@]2(C)CC[C@@H]1NC(=O)c1ccc(C#N)cc1	i	0.3%[70.6 µM]	1.9%[88.5 µM]	?	89.1µM*
C=C1CCC2C(C)(COC3OC(COC(=O)CC(=O)O)C(O)C(O)C3O)CCCC2(C)C1CCC1=CCOC1=O (stereo not given)	.	.	3.9%[27.3 µM]	.	.
CCN1C[C@H]2COc3cc(OC)ccc3[C@H]2N(C(=O)C2CCC2)CCC1=O	.	.	.	-6.3%	?
C1=CC[C@H]2CN(c3nccc(-c4ccccn4)n3)C[C@H]2C1	i	-12.8%	0.9%	44.7µM*	?
Cc1cc(CNc2ccc(-c3nc(CCCc4ccccc4)no3)cn2)no1	?	?	?	?	-29.7%
CCN(CC)C(=O)C[C@@H]1CCNC[C@@H]1Cc1cc(-c2ccccc2)on1	i	-1.3%[70.6 µM]	0.5%[88.5 µM]	?	?
COc1cccc([S+](=O)([O-])N2CCC3(CC2)CC(=O)Nc2ccccc2O3)c1	i	-2.8%	i	50.1µM*	-15.9%
Cc1noc(-c2ccccc2Cl)c1C(=O)NCCC(c1ccccc1)c1ccccc1	i	-4.9%	4.7%	25.1µM*	28.2µM*
COc1ccc(OC)c(NC(=O)Cn2cccc2-c2nc(-c3ccc4c(c3)OCO4)no2)c1	i	-13.5%	3.6%	35.5µM*	?
Cc1ccc(-c2noc([C@@H]3C[C@H](NS(=O)(=O)c4ccc(Cl)cc4)CN3C)n2)cc1	22.4µM*	?	1.2%[88.5 µM]	79.4µM*	?
COc1ccc(-c2noc([C@@H]3C[C@H](NS(=O)(=O)c4ccccc4)CN3C)n2)cc1	i	-26.2%[70.6 µM]	-40.0%[88.5 µM]	89.1µM*	?
COc1ccc(NC(=O)c2cc3n(n2)CC(c2ccc4c(c2)OCO4)OC3)c(OC)c1 (stereo not given)	i	-4.6%	i	?	?
CCN1C(=O)C2CC3(CCN(Cc4ccc5cc[nH]c5c4)CC3)CN2C1=O (stereo not given)	i	-1.4%	-12.5%	?	-4.0%
CN1CCCC2(Cc3ccccc3CN(C(=O)CCCC(=O)O)C2)C1 (stereo not given)	.	.	i	i	i
COc1ccccc1-c1cccc(CN2CCCC(C(=O)N3CCCC(C)C3)C2)c1 (stereo not given)	.	.	-4.2%	39.8µM*	?
O=C(Cc1cccc(F)c1)NC1CCN(c2cc(-c3ccc(F)cc3)[nH]n2)C1 (stereo not given)	i	-14.8%	?	?	?
O=C(NCC(F)F)c1cc(-c2cccs2)c2cccn2n1	.	.	-21.4%[88.5 µM]	?	?
Cc1ccccc1N(C)C1CN(Cc2ccc(C#N)cc2)C1	i	0.0%[70.6 µM]	-3.3%[88.5 µM]	?	?
Cc1cnc(-c2ccncc2)n1CC1CN(C(=O)CCc2ccccc2)C1	.	.	-6.4%	-0.4%	-16.8%
Cc1ccc(NC(=O)N2CCC(CCNC(=O)c3cccc(F)c3)CC2)cc1	i	-4.4%	0.2%	-10.8%	-24.6%
CCOc1ccc(CN2CCC(CO)(Cc3ccccc3Cl)CC2)cc1	i	2.1%	2.4%	79.4µM*	?
O=C(NCC1CC1)c1ccc2c(c1)OCCN(c1ccccc1)C2	i	-4.4%[70.6 µM]	4.7%[88.5 µM]	11.2µM*	?
Cn1cc(CNc2ccc(-c3nc(CCCc4ccccc4)no3)cn2)cn1	39.8µM*	?	0.8%[11.5 µM]	?	?
